# Data taken from PubChem BioAssay AID686979 (National Center for Advancing Translational Sciences (NCATS), 2013).
# Screen size: about 420,000 compounds; about 50,000 (12%) were called active. Inconclusive results (about 26%) are left out. The list comes from a sample in which actives are over-represented; it also holds similar structures and randomly drawn compounds. Unmarked numbers belong to inactive results. The call rests on the fitted dose curve; in most records, active means well fitted inhibition curve with a large enough effect; inconclusive means small, poorly fitted or top-dose-only effect; inactive means flat fitted curve, though single readings scatter.
# Assay: qHTS for Inhibitors of human tyrosyl-DNA phosphodiesterase 1 (TDP1): qHTS in cells in presence of CPT; further: nearly all actives have a fitted effect of over 55% in size
# Conditions: chicken DT40 Tdp1-/-;hTDP1 cells + 20 nM CPT, ATP luminescence, 48 h; series mostly up to 46.2 µM; activity change, negative = growth inhibition: at the top concentration
# Method in brief: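 Chicken DT40 Tdp1-/- cells complemented with human TDP1, 400 cells/well, exposed to compounds plus 20 nM camptothecin for at least 48 h at 37 C; viability read as ATP content by CellTiter-Glo luminescence.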
# On the % scale 0 is the no-effect control and ±100 the full control effect; potency means the concentration at half of the fitted maximal effect.
Structure (SMILES),"activity change, negative = growth inhibition",Potency
CSCCC(C(=O)NC1=NCCS1)N1C(=O)c2ccccc2C1=O (stereo unspecified),0.803% (inactive),–
COc1ccccc1N1CCN(CCCNC(=O)c2cnn(-c3ccccc3Cl)c2C2CCN(C(=O)OC(C)(C)C)CC2)CC1,–,8.2 µM (active)
CNC(=O)NC(=O)C(C)N1CCN(C/C=C/c2ccccc2)CC1 (stereo unspecified),13.1% (inactive),–
COc1ccccc1C(=O)NNC(=O)c1ccc(NC(=O)c2ccccc2)cc1,-24.4% (inactive),–
CC(=O)Nc1ccc(C(=O)NNC(=O)CCCCC(=O)NNC(=O)c2ccc(NC(C)=O)cc2)cc1,-3.53% (inactive),–
Cc1c(C(=O)O)nnn1-c1nonc1N,4.76% (inactive),–
Cc1csc(NC(=O)C2=COCCO2)n1,-2.18% (inactive),–
COCCn1c(C)cc(C(=O)CSc2ncnc3sc4c(c23)CCC4)c1C,-11.5% (inactive),–
Cc1ccc(S(=O)(=O)N2CCN(C(=O)N3CCOCC3)CC2)c(C)c1,-2.43% (inactive),–
CC(Oc1ccccc1)C(=O)NN1Cc2ccccc2C1=N (stereo unspecified),23.1% (inactive),–
COc1ccccc1/C=C/C(=O)NC(=S)N1CCOCC1,-1.22% (inactive),–
CN1C=CC=C/C1=C1\SC(=S)N(Cc2ccccc2)C1=O,-9.03% (inactive),–
CCN(CC)c1ccc(/C=N/NC(=O)CNC(=O)c2cccnc2)cc1,31.8% (inactive),–
CCN(CC)CCn1cnc2c1c(=O)n(CCOC(=O)c1cc(OC)c(OC)c(OC)c1)c(=O)n2C,3.53% (inactive),–
O=C(O)/C=C/c1cn(Cc2ccccc2)nc1-c1cccs1,1.59% (inactive),–
Cc1ccc(SCC(=O)Nc2nncs2)cc1,-23.3% (inactive),–
O=C(N/N=C/c1c[nH]c2ccccc12)c1cc2ccccc2o1,–,14.6 µM (active)
CCCCC(CC)CNC(=O)C1CCN(S(=O)(=O)c2cccc3nsnc23)CC1 (stereo unspecified),7.48% (inactive),–
CCOc1ccc(CCNC(=O)CN2C(=O)NC3(CCc4ccccc43)C2=O)cc1OCC (stereo unspecified),-17.4% (inactive),–
O=C(CCC(=O)c1ccccc1)NCc1cccc(C(F)(F)F)c1,-19% (inactive),–
CCOC(=O)/C=C/CN(C(=O)OC(C)(C)C)S(=O)(=O)N1CC=CC1,-2.23% (inactive),–
COc1ccc2[nH]c3c(C)c4cc[n+](C)cc4c(C)c3c2c1,–,0.259 µM (active)
O=c1oc(/C=C/c2ccccc2)nc2ccccc12,-3.35% (inactive),–
CC1CCN(C(NC(=O)c2ccco2)C(=O)c2ccccc2)CC1 (stereo unspecified),-18.3% (inactive),–
COc1ccc(NC(=O)CS(=O)(=O)c2ccccc2)cc1,31.2% (inactive),–
O=C(c1ccc(S(=O)(=O)c2ccccc2)cc1)N1CCCCCC1,-25.4% (inactive),–

Structure (SMILES),"activity change, negative = growth inhibition",Potency
CC(C)C[C@H]1CNC(=S)N1C[C@H]1CCCN1C[C@H](Cc1ccc(O)cc1)N1C[C@H](Cc2ccc(O)cc2)N(CC2CCCCC2)C1=S,–,25.9 µM (active)
COc1ccc2c(c1)C(NS(=O)(=O)OCC(Cl)(Cl)Cl)CCC2 (stereo unspecified),-25.2% (inactive),–
Cc1ccc(S(=O)(=O)NC(=O)Nc2nc(-c3ccc(F)c(F)c3)cs2)cc1,4.32% (inactive),–
COc1ccccc1-c1cc(C(F)(F)F)nc(S(=O)(=O)CCCC(=O)Nc2cc(C)ccc2O)n1,-25.6% (inactive),–
CN(CC#CCC(c1ccccc1)c1ccccc1)C(C)(C)C,–,12.6 µM (active)
Cc1ccc(NNC(=O)c2cccs2)cc1Cl,-23.8% (inactive),–
CN(C)S(=O)(=O)c1ccc(Oc2ccc(S(=O)(=O)N(C)C)cc2)cc1,–,16.4 µM (active)
CCCC(=O)C1CCN(Cc2ccccc2)CC1,24.3% (inactive),–
CCN(CC)c1ccc(/C=N/Nc2nc(C)cc(C)n2)c(O)c1,–,4.11 µM (active)
CCOC(=O)c1ccccc1NC(=O)c1nn(-c2ccc(OC)c(Cl)c2)c(=O)c2c1c1ccccc1n2C,13.7% (inactive),–
Cc1cccc(C(=O)N2CCC(c3nc4ccccc4s3)CC2)c1,-8.8% (inactive),–
CC(C)N(C(=O)Cn1cc(S(=O)(=O)CC(=O)N2CCOCC2)c2ccccc21)C(C)C,-12.8% (inactive),–
CN(c1ccccn1)c1ncnc2[nH]ncc12,-1.97% (inactive),–
CCCOC(=O)c1ccc(N2C(=O)c3ccccc3C2=O)cc1,-3.9% (inactive),–
Cc1cccc(NC(=O)CSc2nnc(-c3ccco3)o2)c1,1.75% (inactive),–
C=Cc1ccc(Cn2c(C(=O)OC)cc3sc(C)cc32)cc1,15.1% (inactive),–
COc1cccc(NC(=O)N(Cc2cn(C)c3ccccc23)C2CCCCCC2)c1,–,5.8 µM (active)
CCOc1ccc(C(=O)NC(=S)Nc2ccc(N3CCOCC3)c(Cl)c2)cc1[N+](=O)[O-],–,0.146 µM (active)
CC1CCC2(CC1)NC(=O)N(CC(=O)NCc1ccco1)C2=O (stereo unspecified),2.42% (inactive),–
CCOC(=O)CNc1nc(Cl)nc(Nc2ccccc2)n1,2.34% (inactive),–
COc1ccc(N2CCN(C(=S)Nc3ccc(S(N)(=O)=O)cc3)CC2)cc1,-27.4% (inactive),–
Cc1csc(NC(=O)CSc2nnc(-c3cccnc3)o2)n1,-4.05% (inactive),–
N#CC1(C#N)C(C(=O)C23CC4CC(CC(C4)C2)C3)C12CCOCC2 (stereo unspecified),-6.84% (inactive),–
Cc1c(C=O)c2ccccc2n1CC(=O)O,-0.794% (inactive),–
CCCC[C@@H]1CN=C(N)N1CCc1cc(C(F)(F)F)cc(C(F)(F)F)c1,–,3.66 µM (active)
